According to PubChem BioAssay (NCI):
The panel holds about 79,000 compounds, 15% with a hit somewhere; the sample as a whole holds those more often. Values without a mark were called inactive. Rule as the data show it: active = growth inhibition above about 70%; inactive = the rest.

Experiment: NCI Yeast Anticancer Drug Screen. Data for the bub3 strain (AID 167)
Conditions: S. cerevisiae bub3 mutant strain, at 1.2 µM, hits give high values
In short: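 Readout: yeast growth inhibition, expressed relative to vehicle-only wells. The test organism is a mutant strain from a panel with lesions in DNA repair or checkpoint genes.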

For `Cc1cccc2c(C(O)CBr)cc(-c3ccc(Cl)cc3)nc12` (stereo not given), which growth inhibition is on record?
Its growth inhibition is 0%.

For `CN(C)C[C@H]1CC[C@@H](CN(C)C)C1=O`, which growth inhibition is on record?
Its growth inhibition is 17%.

With `CC1=C(SCCO)C(=O)c2ccccc2C1=O` as the compound, how does the growth inhibition read?
The growth inhibition was -4%.

With `COC(=O)CCNc1c2ccccc2nc2cccc([N+](=O)[O-])c12` as the compound, how does the growth inhibition read?
The growth inhibition was -13%.

For `CC(/C=C/c1ccc2c(c1)OCO2)[N+](=O)[O-]` (stereo not given), which growth inhibition is on record?
Its growth inhibition is 23%.

For `COC(=O)C1=C(C)NC(C)=C(C(=O)OCCCN2CCC(c3ccccc3)(c3ccccc3)CC2)C1c1cccc([N+](=O)[O-])c1` (stereo not given), which growth inhibition is on record?
The growth inhibition was 11%.

Which growth inhibition does the source give for `CCOC(=O)c1cnc2c(C(F)(F)F)cccc2c1N=[N+]=[N-]` here?
The growth inhibition was -2%.

Which growth inhibition does the source give for `O=[N+]([O-])c1cc2no[n+]([O-])c2cc1N1CCCCC1` here?
Its growth inhibition is -24%.

For `COC(=O)c1ccc(NCC2=CC(=O)C=CC2=O)cc1O`, which growth inhibition is on record?
The growth inhibition was -3%.

For `CCCCCCCCNC(=O)C1=C(C)NC(C)=C(C(=O)NCCCCCCCC)C1`, which growth inhibition is on record?
Its growth inhibition is 0%.

With `S=C(Nc1ccc(Cl)c(Cl)c1)SCc1ccc2c(c1)OCO2` as the compound, how does the growth inhibition read?
The growth inhibition was -7%.

Which growth inhibition does the source give for `O=S(=O)(CCCl)c1ccccc1Cl` here?
The growth inhibition was -1%.

For `Nc1ccccc1CC(O)C(=O)O` (stereo not given), which growth inhibition is on record?
Its growth inhibition is 5%.

With `CN(C)c1ccc(Sc2ccc3nc(N)nc(N)c3c2)cc1` as the compound, how does the growth inhibition read?
Its growth inhibition is -17%.

Which growth inhibition does the source give for `CC(C)C1=CCC2C(=C1)CCC1C(C)(C(=O)O)CCCC21C` (stereo not given) (tested in a mixture with another compound) here?
Its growth inhibition is 8%.

With `Cc1ccc(S(=O)(=O)Oc2cc(Cl)c(Cl)cc2Cl)cc1` as the compound, how does the growth inhibition read?
Its growth inhibition is 1%.

Which growth inhibition does the source give for `CSC(=S)Nc1cc(C)ccn1` here?
Its growth inhibition is -8%.

For `CC(C)c1cc(C(C)C)c(O)c(C([O-])[O-])c1.CC(C)c1cc(C(C)C)c(O)c(C([O-])[O-])c1.CC(C)c1cc(C(C)C)c(O)c(C([OH2+])[OH2+])c1.CC(C)c1cc(C(C)C)c(O)c(C([OH2+])[OH2+])c1.[Cu+2].[Cu+2].[OH3+].[OH3+]`, which growth inhibition is on record?
Its growth inhibition is 1%.

Which growth inhibition does the source give for `Cc1cc(I)ccc1N` here?
Its growth inhibition is 1%.

Which growth inhibition does the source give for `CC(Br)C(=O)c1ccc2cc(Br)c3ccccc3c2c1` (stereo not given) here?
Its growth inhibition is -7%.

With `O=C(Nc1ccccc1)OCCc1ccc(Cl)c(Cl)c1` as the compound, how does the growth inhibition read?
Its growth inhibition is -1%.

Which growth inhibition does the source give for `O=Cc1cccc2ccc3ccccc3c12` here?
Its growth inhibition is -7%.

With `O=[N+]([O-])CC(SCc1ccccc1)c1ccc2c(c1)OCO2` (stereo not given) as the compound, how does the growth inhibition read?
Its growth inhibition is -28%.

Which growth inhibition does the source give for `CC1(Cl)CC(O)C2(CC1Br)C1(C)OC1C1OC1(Br)C2(C)C` (stereo not given) here?
Its growth inhibition is -15%.

Which growth inhibition does the source give for `Cc1cc(O)cc(O)c1N=Nc1ccc([N+](=O)[O-])cc1` here?
The growth inhibition was 4%.

Which growth inhibition does the source give for `CCCCCCCCCCCCCC[N+](C)(CC(=O)[O-])Cc1ccccc1` (stereo not given) here?
Its growth inhibition is -1%.

With `CC1=NN(c2cccc(Cl)c2)C(=O)C1` as the compound, how does the growth inhibition read?
The growth inhibition was -42%.

For `CC(=O)OCc1ccc(O)c(C=O)c1`, which growth inhibition is on record?
Its growth inhibition is -7%.

For `Cc1ccc2ccc3cccc4ccc1c2c34`, which growth inhibition is on record?
The growth inhibition was -1%.

Which growth inhibition does the source give for `Cc1nc(-[n+]2nc(-c3ccncc3)nn2-c2ccccc2)sc1C` here?
The growth inhibition was -1%.

For `C(CCSC1=NCCN1)CSC1=NCCN1` (tested in a mixture with another compound), which growth inhibition is on record?
The growth inhibition was -8%.

For `CCCCCCCCCCC(=O)Cl`, which growth inhibition is on record?
The growth inhibition was -9%.

Which growth inhibition does the source give for `COC1C=COC2(C)Oc3c(C)c(O)c4c(c3C2=O)/C(=N/C2CCC(O)OC2C)C=C(NC(=O)/C(C)=C\C(=O)C2CC2C(O)C(C)C(O)C(C)C(OC(C)=O)C1C)C4=O` (stereo not given) here?
Its growth inhibition is -6%.

With `S=c1[nH]nc(Nc2ccc(Cl)cc2)s1` as the compound, how does the growth inhibition read?
Its growth inhibition is -3%.

For `O=C1CSC(/C=C/c2ccccc2)N1c1ccc(-c2ccc(-n3c(-c4ccccc4)nc4ccccc4c3=O)cc2)cc1` (stereo not given), which growth inhibition is on record?
The growth inhibition was 4%.

For `O=C1C=CC(=O)N1c1ccc2c(c1)Cc1cc(NC(=O)C(F)(F)F)ccc1-2`, which growth inhibition is on record?
Its growth inhibition is -11%.

Which growth inhibition does the source give for `Brc1ccc(-c2cc3c(cc2C2SCCS2)OCO3)cc1` here?
The growth inhibition was -16%.

Which growth inhibition does the source give for `Oc1ccc2ccccc2c1C(c1ccc(Cl)cc1)c1c(O)ccc2ccccc12` here?
The growth inhibition was -6%.

With `C[CH2][Sn]([CH2]C)([O]C(=O)C(OC(C)=O)c1ccccc1)[O]C(=O)C(OC(C)=O)c1ccccc1` (stereo not given) as the compound, how does the growth inhibition read?
Its growth inhibition is 1%.

With `Cc1ccc2ccc(O)cc2c1` as the compound, how does the growth inhibition read?
Its growth inhibition is 4%.

Same assay, conditions: S. cerevisiae bub3 mutant strain, at 3.7 µM, hits give high values

For `Cc1cccc2c(C(O)CBr)cc(-c3ccc(Cl)cc3)nc12` (stereo not given), which growth inhibition is on record?
The growth inhibition was 8%.

For `CN(C)C[C@H]1CC[C@@H](CN(C)C)C1=O`, which growth inhibition is on record?
Its growth inhibition is 12%.

For `CC1=C(SCCO)C(=O)c2ccccc2C1=O`, which growth inhibition is on record?
Its growth inhibition is -1%.

Which growth inhibition does the source give for `COC(=O)CCNc1c2ccccc2nc2cccc([N+](=O)[O-])c12` here?
The growth inhibition was 11%.

For `CC(/C=C/c1ccc2c(c1)OCO2)[N+](=O)[O-]` (stereo not given), which growth inhibition is on record?
Its growth inhibition is 69%.

Which growth inhibition does the source give for `COC(=O)C1=C(C)NC(C)=C(C(=O)OCCCN2CCC(c3ccccc3)(c3ccccc3)CC2)C1c1cccc([N+](=O)[O-])c1` (stereo not given) here?
Its growth inhibition is 16%.

For `CCOC(=O)c1cnc2c(C(F)(F)F)cccc2c1N=[N+]=[N-]`, which growth inhibition is on record?
Its growth inhibition is -3%.

With `O=[N+]([O-])c1cc2no[n+]([O-])c2cc1N1CCCCC1` as the compound, how does the growth inhibition read?
Its growth inhibition is -8%.

With `COC(=O)c1ccc(NCC2=CC(=O)C=CC2=O)cc1O` as the compound, how does the growth inhibition read?
Its growth inhibition is 10%.

For `CCCCCCCCNC(=O)C1=C(C)NC(C)=C(C(=O)NCCCCCCCC)C1`, which growth inhibition is on record?
Its growth inhibition is 0%.

For `S=C(Nc1ccc(Cl)c(Cl)c1)SCc1ccc2c(c1)OCO2`, which growth inhibition is on record?
The growth inhibition was 29%.

Which growth inhibition does the source give for `O=S(=O)(CCCl)c1ccccc1Cl` here?
The growth inhibition was 6%.

Which growth inhibition does the source give for `Nc1ccccc1CC(O)C(=O)O` (stereo not given) here?
The growth inhibition was -14%.

Which growth inhibition does the source give for `CN(C)c1ccc(Sc2ccc3nc(N)nc(N)c3c2)cc1` here?
The growth inhibition was -11%.

For `CC(C)C1=CCC2C(=C1)CCC1C(C)(C(=O)O)CCCC21C` (stereo not given) (tested in a mixture with another compound), which growth inhibition is on record?
Its growth inhibition is 11%.

With `Cc1ccc(S(=O)(=O)Oc2cc(Cl)c(Cl)cc2Cl)cc1` as the compound, how does the growth inhibition read?
The growth inhibition was 3%.

Which growth inhibition does the source give for `CSC(=S)Nc1cc(C)ccn1` here?
The growth inhibition was 50%.

For `CC(C)c1cc(C(C)C)c(O)c(C([O-])[O-])c1.CC(C)c1cc(C(C)C)c(O)c(C([O-])[O-])c1.CC(C)c1cc(C(C)C)c(O)c(C([OH2+])[OH2+])c1.CC(C)c1cc(C(C)C)c(O)c(C([OH2+])[OH2+])c1.[Cu+2].[Cu+2].[OH3+].[OH3+]`, which growth inhibition is on record?
Its growth inhibition is 9%.

Which growth inhibition does the source give for `Cc1cc(I)ccc1N` here?
The growth inhibition was -7%.

For `CC(Br)C(=O)c1ccc2cc(Br)c3ccccc3c2c1` (stereo not given), which growth inhibition is on record?
Its growth inhibition is -1%.

Which growth inhibition does the source give for `O=C(Nc1ccccc1)OCCc1ccc(Cl)c(Cl)c1` here?
Its growth inhibition is 2%.

Which growth inhibition does the source give for `O=Cc1cccc2ccc3ccccc3c12` here?
The growth inhibition was -4%.

With `O=[N+]([O-])CC(SCc1ccccc1)c1ccc2c(c1)OCO2` (stereo not given) as the compound, how does the growth inhibition read?
Its growth inhibition is 13%.

With `CC1(Cl)CC(O)C2(CC1Br)C1(C)OC1C1OC1(Br)C2(C)C` (stereo not given) as the compound, how does the growth inhibition read?
The growth inhibition was 1%.

Which growth inhibition does the source give for `Cc1cc(O)cc(O)c1N=Nc1ccc([N+](=O)[O-])cc1` here?
Its growth inhibition is 26%.

Which growth inhibition does the source give for `CCCCCCCCCCCCCC[N+](C)(CC(=O)[O-])Cc1ccccc1` (stereo not given) here?
The growth inhibition was 10%.

For `CC1=NN(c2cccc(Cl)c2)C(=O)C1`, which growth inhibition is on record?
The growth inhibition was -33%.

For `CC(=O)OCc1ccc(O)c(C=O)c1`, which growth inhibition is on record?
Its growth inhibition is -7%.

Which growth inhibition does the source give for `Cc1ccc2ccc3cccc4ccc1c2c34` here?
The growth inhibition was 0%.

For `Cc1nc(-[n+]2nc(-c3ccncc3)nn2-c2ccccc2)sc1C`, which growth inhibition is on record?
Its growth inhibition is -5%.

With `C(CCSC1=NCCN1)CSC1=NCCN1` (tested in a mixture with another compound) as the compound, how does the growth inhibition read?
The growth inhibition was 12%.

With `CCCCCCCCCCC(=O)Cl` as the compound, how does the growth inhibition read?
Its growth inhibition is -4%.

For `COC1C=COC2(C)Oc3c(C)c(O)c4c(c3C2=O)/C(=N/C2CCC(O)OC2C)C=C(NC(=O)/C(C)=C\C(=O)C2CC2C(O)C(C)C(O)C(C)C(OC(C)=O)C1C)C4=O` (stereo not given), which growth inhibition is on record?
The growth inhibition was -6%.

For `S=c1[nH]nc(Nc2ccc(Cl)cc2)s1`, which growth inhibition is on record?
The growth inhibition was -1%.

Which growth inhibition does the source give for `O=C1CSC(/C=C/c2ccccc2)N1c1ccc(-c2ccc(-n3c(-c4ccccc4)nc4ccccc4c3=O)cc2)cc1` (stereo not given) here?
The growth inhibition was 12%.

With `O=C1C=CC(=O)N1c1ccc2c(c1)Cc1cc(NC(=O)C(F)(F)F)ccc1-2` as the compound, how does the growth inhibition read?
Its growth inhibition is -5%.

Which growth inhibition does the source give for `Brc1ccc(-c2cc3c(cc2C2SCCS2)OCO3)cc1` here?
Its growth inhibition is -8%.

Which growth inhibition does the source give for `Oc1ccc2ccccc2c1C(c1ccc(Cl)cc1)c1c(O)ccc2ccccc12` here?
The growth inhibition was -15%.

Which growth inhibition does the source give for `C[CH2][Sn]([CH2]C)([O]C(=O)C(OC(C)=O)c1ccccc1)[O]C(=O)C(OC(C)=O)c1ccccc1` (stereo not given) here?
The growth inhibition was 4%.

For `Cc1ccc2ccc(O)cc2c1`, which growth inhibition is on record?
The growth inhibition was 10%.
